# The supplement of paper PMC8728848
# The entries come from a sample that favours the strongest signals as a whole.
# B1: HPA (Helix pomatia), Q2F1K8 (protein)
# chain: MQAFYSGLLLLCVVAFAAAQRVQSGKIDCGNDAGWAKVPSDDPGRDNTRELAKNITFASPYCRPPVVLLSITQLDVEQSQNLRVIARLYSVSPTGFKASCYTWHNTKVYSMSISWISIENY
# How the values were obtained:
# Experiment in all cases: glycan array binding signal (z-score within array); higher = stronger binding
# Conditions in all cases: glycan notation: IUPAC condensed, linker removed
# [1] = target: Fuc(a1-2)Gal(b1-3)GlcNAc(b1-3)[Gal(b1-4)[Fuc(a1-3)]GlcNAc(b1-6)]Gal(b1-4)Glc
# Procedure, shortened: (§1)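 Arrays were curated from the Consortium for Functional Glycomics database, 3228 in total, and kept only where the protein sequence was available. Binding is expressed as a within-array Z-score. This score was averaged across arrays of the same protein sequence at different concentrations or buffers and across linkers, and negative values can be read as non-binding.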
# [2] = target: Fuc(a1-2)Gal(b1-3)[Fuc(a1-4)]GlcNAc(b1-2)Man(a1-3)[Fuc(a1-2)Gal(b1-3)[Fuc(a1-4)]GlcNAc(b1-2)Man(a1-6)]Man(b1-4)GlcNAc(b1-4)GlcNAc
# Procedure, shortened: as §1
# [3] = target: Fuc(a1-2)Gal(b1-4)[Fuc(a1-3)]GlcNAc
# Procedure, shortened: as §1
# [4] = target: Fuc(a1-2)GlcNAc
# Procedure, shortened: as §1
# [5] = target: Fuc(a1-2)[Gal(a1-3)]Gal(b1-3)GalNAc
# Procedure, shortened: as §1
# [6] = target: Fuc(a1-2)[GalNAc(a1-3)]Gal(b1-4)GlcNAc(b1-2)Man(a1-3)[Fuc(a1-2)[GalNAc(a1-3)]Gal(b1-4)GlcNAc(b1-2)Man(a1-6)]Man(b1-4)GlcNAc(b1-4)GlcNAc
# Procedure, shortened: as §1
# [7] = target: Fuc(a1-2)[GalNAc(a1-3)]Gal(b1-4)GlcNAc(b1-3)Gal(b1-4)GlcNAc
# Procedure, shortened: as §1
# [8] = target: Fuc(a1-2)[GalNAc(a1-3)]Gal(b1-4)GlcNAc(b1-3)Gal(b1-4)GlcNAc(b1-3)Gal(b1-4)GlcNAc
# Procedure, shortened: as §1
# [9] = target: Fuc(a1-2)[GalNAc(a1-3)]Gal(b1-4)[Fuc(a1-3)]GlcNAc(b1-3)GalNAc
# Procedure, shortened: as §1
# [10] = target: Fuc(a1-2)[GalNAc(a1-4)]Gal(b1-4)GlcNAc
# Procedure, shortened: as §1
# [11] = target: Fuc(a1-3)[Gal(b1-4)]Glc6S
# Procedure, shortened: as §1
# [12] = target: Fuc(a1-3)[Gal(b1-4)]GlcNAc(b1-2)Man(a1-3)[Fuc(a1-3)[Gal(b1-4)]GlcNAc(b1-2)Man(a1-6)]Man(b1-4)GlcNAc(b1-4)GlcNAc
# Procedure, shortened: as §1
# [13] = target: Fuc(a1-3)[Gal(b1-4)]GlcNAc(b1-3)Gal(b1-4)[Fuc(a1-3)]GlcNAc
# Procedure, shortened: as §1
# [14] = target: Fuc(a1-3)[Gal(b1-4)]GlcNAc(b1-4)Gal(b1-4)[Fuc(a1-3)]GlcNAc(b1-4)Gal(b1-4)[Fuc(a1-3)]GlcNAc
# Procedure, shortened: as §1
# [15] = target: Fuc(a1-3)[Neu5Ac(a2-3)]Gal(b1-4)GlcNAc(b1-3)GalNAc
# Procedure, shortened: as §1
# [16] = target: Gal(a1-3)Gal(b1-3)GlcNAc
# Procedure, shortened: as §1
# [17] = target: Gal(a1-3)Gal(b1-4)GlcNAc(b1-6)GalNAc
# Procedure, shortened: as §1
# [18] = target: Gal(a1-4)Gal(b1-4)GlcNAc
# Procedure, shortened: as §1
# [19] = target: Gal(b1-2)Gal
# Procedure, shortened: as §1
# [20] = target: Gal(b1-3)GalNAc(b1-3)Gal
# Procedure, shortened: as §1
# [21] = target: Gal(b1-3)GalNAc(b1-4)[Neu5Ac(a2-3)]Gal(b1-4)Glc
# Procedure, shortened: as §1
# [22] = target: Gal(b1-3)GlcNAc(b1-2)Man
# Procedure, shortened: as §1
# [23] = target: Gal(b1-3)GlcNAc(b1-3)Gal(b1-4)GlcNAc(b1-3)Gal(b1-4)GlcNAc(b1-2)[Gal(b1-3)GlcNAc(b1-3)Gal(b1-4)GlcNAc(b1-3)Gal(b1-4)GlcNAc(b1-6)]Man(a1-6)[Gal(b1-3)GlcNAc(b1-3)Gal(b1-4)GlcNAc(b1-3)Gal(b1-4)GlcNAc(b1-2)Man(a1-3)]Man(b1-4)GlcNAc(b1-4)[Fuc(a1-6)]GlcNAc
# Procedure, shortened: as §1
# [24] = target: Gal(b1-3)GlcNAc(b1-3)Gal(b1-4)GlcNAc(b1-6)[Gal(b1-3)GlcNAc(b1-3)]Gal(b1-4)Glc
# Procedure, shortened: as §1
# [25] = target: Gal(b1-3)GlcNAc(b1-6)[Gal(b1-3)]GalNAc
# Procedure, shortened: as §1
# [26] = target: Gal(b1-3)[Fuc(a1-4)]GlcNAc(b1-2)Man(a1-3)[Gal(b1-3)[Fuc(a1-4)]GlcNAc(b1-2)Man(a1-6)]Man(b1-4)GlcNAc(b1-4)GlcNAc
# Procedure, shortened: as §1
# [27] = target: Gal(b1-4)GlcNAc(b1-2)Man(a1-3)[GlcNAc(b1-4)][Gal(b1-4)GlcNAc(b1-2)Man(a1-6)]Man(b1-4)GlcNAc(b1-4)GlcNAc
# Procedure, shortened: as §1
# [28] = target: Gal(b1-4)GlcNAc(b1-3)Gal(b1-4)GlcNAc(b1-3)Gal(b1-4)GlcNAc(b1-2)[Gal(b1-4)GlcNAc(b1-3)Gal(b1-4)GlcNAc(b1-3)Gal(b1-4)GlcNAc(b1-6)]Man(a1-6)[Gal(b1-4)GlcNAc(b1-3)Gal(b1-4)GlcNAc(b1-3)Gal(b1-4)GlcNAc(b1-2)Man(a1-3)]Man(b1-4)GlcNAc(b1-4)[Fuc(a1-6)]GlcNAc
# Procedure, shortened: as §1
# [29] = target: Gal(b1-4)GlcNAc(b1-3)Gal(b1-4)GlcNAc(b1-3)Gal(b1-4)GlcNAc(b1-3)Gal(b1-4)GlcNAc(b1-3)Gal(b1-4)GlcNAc(b1-2)Man(a1-3)[Gal(b1-4)GlcNAc(b1-3)Gal(b1-4)GlcNAc(b1-3)Gal(b1-4)GlcNAc(b1-3)Gal(b1-4)GlcNAc(b1-3)Gal(b1-4)GlcNAc(b1-2)Man(a1-6)]Man(b1-4)GlcNAc(b1-4)[Fuc(a1-6)]GlcNAc
# Procedure, shortened: as §1
# [30] = target: Gal(b1-4)GlcNAc(b1-3)Gal(b1-4)GlcNAc(b1-6)[Gal(b1-3)]GalNAc
# Procedure, shortened: as §1
# [31] = target: Gal(b1-4)GlcNAc(b1-3)[Gal(b1-4)GlcNAc(b1-6)]GalNAc
# Procedure, shortened: as §1
# [32] = target: Gal(b1-4)GlcNAc(b1-6)[Gal(b1-3)]GalNAc
# Procedure, shortened: as §1
# [33] = target: Gal6S(b1-3)GlcNAc6S
# Procedure, shortened: as §1
# [34] = target: GalNAc(a1-3)Gal
# Procedure, shortened: as §1
# [35] = target: GalNAc(a1-3)GalNAc
# Procedure, shortened: as §1
# [36] = target: GalNAc(a1-3)GalNAc(a1-3)Gal(a1-4)Gal(b1-4)GlcNAc
# Procedure, shortened: as §1
# [37] = target: GalNAc(a1-3)GalNAc(b1-3)Gal(a1-4)Gal(b1-4)Glc
# Procedure, shortened: as §1
# [38] = target: GalNAc(b1-3)GalNAc
# Procedure, shortened: as §1
# [39] = target: GlcA3S(b1-3)Gal(b1-4)GlcNAc(b1-3)Gal(b1-4)Glc
# Procedure, shortened: as §1
# [40] = target: GlcNAc(b1-2)Man(a1-3)[GlcNAc(b1-4)][GlcNAc(b1-2)Man(a1-6)]Man(b1-4)GlcNAc(b1-4)[Fuc(a1-6)]GlcNAc
# Procedure, shortened: as §1
# [41] = target: GlcNAc(b1-4)GlcNAc(b1-4)GlcNAc(b1-4)GlcNAc(b1-4)GlcNAc
# Procedure, shortened: as §1
# [42] = target: GlcNAc(b1-6)Gal(b1-4)GlcNAc
# Procedure, shortened: as §1
# [43] = target: GlcNAc3Prop(b1-4)GlcNAc
# Procedure, shortened: as §1
# [44] = target: Kdn(a2-6)Gal(b1-4)GlcNAc
# Procedure, shortened: as §1
# [45] = target: Man(a1-2)Man(a1-3)[Man(a1-2)Man(a1-6)]Man
# Procedure, shortened: as §1
# [46] = target: Neu5Ac(a2-3)Gal(b1-3)GalNAc6S
# Procedure, shortened: as §1
# [47] = target: Neu5Ac(a2-3)Gal(b1-3)GlcNAc(b1-2)Man(a1-3)[Neu5Ac(a2-3)Gal(b1-3)GlcNAc(b1-2)Man(a1-6)]Man(b1-4)GlcNAc(b1-4)GlcNAc
# Procedure, shortened: as §1
# [48] = target: Neu5Ac(a2-3)Gal(b1-3)GlcNAc6S
# Procedure, shortened: as §1
# [49] = target: Neu5Ac(a2-3)Gal(b1-3)[Fuc(a1-4)]GlcNAc(b1-3)Gal(b1-4)[Fuc(a1-3)]GlcNAc
# Procedure, shortened: as §1
# [50] = target: Neu5Ac(a2-3)Gal(b1-4)GlcNAc(b1-2)Man
# Procedure, shortened: as §1
# [51] = target: Neu5Ac(a2-3)Gal(b1-4)GlcNAc(b1-2)[Neu5Ac(a2-3)Gal(b1-4)GlcNAc(b1-6)]Man(a1-6)[Neu5Ac(a2-3)Gal(b1-4)GlcNAc(b1-2)Man(a1-3)][GlcNAc(b1-4)]Man(b1-4)GlcNAc(b1-4)GlcNAc
# Procedure, shortened: as §1
# [52] = target: Neu5Ac(a2-3)Gal(b1-4)[Fuc(a1-3)]GlcNAc(b1-3)Gal(b1-4)GlcNAc
# Procedure, shortened: as §1
# [53] = target: Neu5Ac(a2-3)Gal6S(b1-4)GlcNAc
# Procedure, shortened: as §1
# [54] = target: Neu5Ac(a2-3)[Neu5Ac(a2-6)]GalNAc
# Procedure, shortened: as §1
# [55] = target: Neu5Ac(a2-6)Gal(b1-4)GlcNAc(b1-3)Gal(b1-4)GlcNAc(b1-2)Man(a1-3)[Neu5Ac(a2-6)Gal(b1-4)GlcNAc(b1-3)Gal(b1-4)GlcNAc(b1-2)Man(a1-6)]GalNAc
# Procedure, shortened: as §1
# [56] = target: Neu5Ac(a2-6)GalNAc(b1-4)GlcNAc6S
# Procedure, shortened: as §1
# [57] = target: Neu5Ac(a2-6)GlcNAc(b1-4)GlcNAc
# Procedure, shortened: as §1
# [58] = target: Neu5Ac(a2-8)Neu5Ac(a2-3)Gal(b1-4)GlcNAc
# Procedure, shortened: as §1
binder,measurement,setting,value
B1,glycan array binding signal (z-score),[1],-0.454
same,glycan array binding signal (z-score),[2],4.62
same,glycan array binding signal (z-score),[3],-0.109
same,glycan array binding signal (z-score),[4],-0.295
same,glycan array binding signal (z-score),[5],-0.303
same,glycan array binding signal (z-score),[6],3.07
same,glycan array binding signal (z-score),[7],2.66
same,glycan array binding signal (z-score),[8],3.15
same,glycan array binding signal (z-score),[9],0.306
same,glycan array binding signal (z-score),[10],2.81
same,glycan array binding signal (z-score),[11],0.244
same,glycan array binding signal (z-score),[12],-0.126
same,glycan array binding signal (z-score),[13],-0.242
same,glycan array binding signal (z-score),[14],-0.09
same,glycan array binding signal (z-score),[15],4.26
same,glycan array binding signal (z-score),[16],-0.213
same,glycan array binding signal (z-score),[17],-0.173
same,glycan array binding signal (z-score),[18],-0.114
same,glycan array binding signal (z-score),[19],-0.074
same,glycan array binding signal (z-score),[20],-0.375
same,glycan array binding signal (z-score),[21],-0.291
same,glycan array binding signal (z-score),[22],-0.119
same,glycan array binding signal (z-score),[23],0.092
same,glycan array binding signal (z-score),[24],-0.34
same,glycan array binding signal (z-score),[25],-0.205
same,glycan array binding signal (z-score),[26],2.87
same,glycan array binding signal (z-score),[27],-0.311
same,glycan array binding signal (z-score),[28],0.257
same,glycan array binding signal (z-score),[29],0.027
same,glycan array binding signal (z-score),[30],0.365
same,glycan array binding signal (z-score),[31],-0.304
same,glycan array binding signal (z-score),[32],-0.255
same,glycan array binding signal (z-score),[33],-0.301
same,glycan array binding signal (z-score),[34],2.85
same,glycan array binding signal (z-score),[35],3.28
same,glycan array binding signal (z-score),[36],3.71
same,glycan array binding signal (z-score),[37],7.34
same,glycan array binding signal (z-score),[38],0.839
same,glycan array binding signal (z-score),[39],-0.351
same,glycan array binding signal (z-score),[40],-0.214
same,glycan array binding signal (z-score),[41],-0.314
same,glycan array binding signal (z-score),[42],-0.35
same,glycan array binding signal (z-score),[43],-0.979
same,glycan array binding signal (z-score),[44],-0.242
same,glycan array binding signal (z-score),[45],-0.231
same,glycan array binding signal (z-score),[46],-0.272
same,glycan array binding signal (z-score),[47],-0.195
same,glycan array binding signal (z-score),[48],-0.281
same,glycan array binding signal (z-score),[49],-0.105
same,glycan array binding signal (z-score),[50],-0.116
same,glycan array binding signal (z-score),[51],-0.361
same,glycan array binding signal (z-score),[52],0.04
same,glycan array binding signal (z-score),[53],-0.242
same,glycan array binding signal (z-score),[54],-0.294
same,glycan array binding signal (z-score),[55],0.201
same,glycan array binding signal (z-score),[56],-0.275
same,glycan array binding signal (z-score),[57],-0.359
same,glycan array binding signal (z-score),[58],-0.323
